Experiment [1] in a line: qHTS of pediatric cancer cell lines to identify multiple opportunities for drug repurposing: Primary screen for MG 63 (6-TG R) cells (AID 1347105). Note: nearly all actives have a fitted effect of over 50% in size. In a few lines: (§1)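 Phenotypic viability qHTS, 48 h compound exposure, CellTiter-Glo luminescence read-out; multi-concentration dosing so that potency and efficacy derive directly from the primary screen's curves.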
A short description of experiment [2]: qHTS of pediatric cancer cell lines to identify multiple opportunities for drug repurposing: Primary screen for control Hh wild type fibroblast cells (AID 1347106). Note: nearly all actives have a fitted effect of over 55% in size. The method in brief: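 Viability after 48 h compound treatment at 37C, 500-1,000 cells/well, read as ATP luminescence with CellTiter-Glo. Primary screens used 11-point (MIPE, 0.78 nM-46 µM) or 8-point (NPC, 0.59 nM-46 µM) final concentrations; follow-up screens used 11-point dilutions.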
(In general: In qHTS, concentration-response curves come from the screen itself.)

Experiment [3] can be described thus: qHTS of pediatric cancer cell lines to identify multiple opportunities for drug repurposing: Primary screen for Rh41 cells (AID 1347108). Note: nearly all actives have a fitted effect of over 70% in size. The method in brief: as §1
Experiment [4] can be described thus: qHTS of pediatric cancer cell lines to identify multiple opportunities for drug repurposing: Primary screen for Rh30 cells (AID 1347107). Note: nearly all actives have a fitted effect of over 75% in size. In a few lines: (§2)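 Cells (500-1,000/well) in growth media were settled 5 h at 37 degrees C, then given compounds for 48 h. Viability was read as CellTiter-Glo luminescence. Primary runs used MIPE at 11 points (0.78 nM-46 µM) and NPC at 8 points (0.59 nM-46 µM); follow-ups used 11 points.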

Experiment [5] can be described thus: qHTS of pediatric cancer cell lines to identify multiple opportunities for drug repurposing: Confirmatory screen for SK-N-MC cells (AID 1347111).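 Note: cells exposed to compound for 48 h before the readout; nearly all actives have a fitted effect of over 70% in size.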 The method in brief: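 Metabolically active cells were quantified by ATP-dependent luminescence (CellTiter-Glo, 15 min at room temperature) following 48 h treatment. Cells had been plated at 500-1,000 per well and settled for 5 h beforehand.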

Experiment [6] in a line: qHTS of pediatric cancer cell lines to identify multiple opportunities for drug repurposing: Confirmatory screen for BT-12 cells (AID 1347112). Note: nearly all actives have a fitted effect of over 55% in size. In a few lines:
as §2

Experiment [7] in a line: qHTS of pediatric cancer cell lines to identify multiple opportunities for drug repurposing: Confirmatory screen for NB1643 cells (AID 1347109). Note: nearly all actives have a fitted effect of over 45% in size. In a few lines:
as §2

A short description of experiment [8]: qHTS of pediatric cancer cell lines to identify multiple opportunities for drug repurposing: Confirmatory screen for A673 cells (AID 1347110).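 Note: cells exposed to compound for 48 h before the viability read; nearly all actives have a fitted effect of over 65% in size.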 The method in brief: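 A673 cells at 500-1,000 cells/well were dosed 5 h after plating, in dilution series up to 46 uM final; primary runs used 8 or 11 points and confirmatory runs used 11 points. Viability was read by CellTiter-Glo luminescence after 48 h, against DMSO and 2.3 uM bortezomib controls.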

Experiment [9] in a line: qHTS of pediatric cancer cell lines to identify multiple opportunities for drug repurposing: Confirmatory screen for LAN-5 cells (AID 1347113). Note: nearly all actives have a fitted effect of over 65% in size. In a few lines:
as §2

A short description of experiment [10]: qHTS of pediatric cancer cell lines to identify multiple opportunities for drug repurposing: Confirmatory screen for DAOY cells (AID 1347114). Note: nearly all actives have a fitted effect of over 65% in size. The method in brief:
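Viability measured as metabolically active cells via CellTiter-Glo luminescence following 48 hours of compound exposure, 11-point dilutions in confirmatory testing. 500-1,000 cells/well plated 5 hours before dosing; controls were DMSO and 2.3 µM bortezomib.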

Results filed as inconclusive are left out. Activity calls are given as the source filed them. Calls come from the whole dose curve; as a rule, active = well fitted curve in the direction sought with a large enough effect; inconclusive = small, poorly fitted or top-dose-only effect, or another doubt; inactive = no such curve, though single readings can be large; an effect the other way counts as inactive or inconclusive.
Potency is the fitted concentration of half-maximal effect.

For `Cc1cc(CN2CCN(c3c(Br)cnc4nc(-c5ccc(N6CCN(C)CC6)cc5)[nH]c34)CC2)no1`, the Potency in [1] was 18.7 µM (active); in experiment [3] it was 5.9 µM (active). Further, the Potency entry in [2] is “inactive”.

In the case of `C=CC(=O)N1CCC[C@@H](n2nc(-c3ccc(Oc4ccccc4)cc3)c3c(N)ncnc32)C1`, the Potency in [1] was 23.5 µM (active); in experiment [4], 11.8 µM (active); in [5], 5.85 µM (active). Also, the Potency result in experiment [2] and in experiment [6] was “inactive” each time.

On to `Cc1[nH]nc2ccc(-c3cncc(OC[C@@H](N)Cc4ccccc4)c3)cc12`, for which the Potency in experiment [1] was 2.96 µM (active); in experiment [3] it was 4.69 µM (active); in experiment [7], 1.17 µM (active); in experiment [8], 1.51 µM (active); in experiment [5], 2.33 µM (active); in [6], 9.27 µM (active). The Potency was 3.29 µM (active) in [9] and 4.27 µM (active) in [10]. Besides, the Potency result in [4] was “inactive”.

As for `COc1ccc(C(=O)CC2(O)C(=O)Nc3c(Cl)ccc(Cl)c32)cc1` (stereo not drawn), the Potency in [1] and in experiment [3] was 3.72 µM (active) throughout. Besides, the Potency result in [4] is “inactive”.

In the case of `CN(C)Cc1c(C(=O)NCCOc2ccc(C(=O)NO)cc2)oc2ccccc12`, the Potency in experiment [1] is 3.72 µM (active); in [4], 4.69 µM (active); in [3], 1.48 µM (active); in experiment [7] it was 0.465 µM (active); in experiment [8], 1.31 µM (active); in experiment [5], 0.585 µM (active). In addition, the Potency in experiment [6] was 8.27 µM (active); in experiment [9], 0.928 µM (active); in [10] it was 2.61 µM (active).

As for `Nc1cc(C(F)(F)F)c(-c2cc(N3CCOCC3)nc(N3CCOCC3)n2)cn1`, the Potency in experiment [1] was 0.187 µM (active); in experiment [4], 11.8 µM (active); in experiment [3], 1.18 µM (active); in [8], 2.93 µM (active); in [5], 5.22 µM (active).

On to `CN1CC[C@@H](c2c(O)cc(O)c3c(=O)cc(-c4ccccc4Cl)oc23)[C@@H](O)C1`, for which the Potency in experiment [1] was 0.148 µM (active); in experiment [3] it was 0.296 µM (active); in experiment [7], 0.261 µM (active); in [8], 0.522 µM (active); in [5], 0.414 µM (active); in experiment [6], 0.737 µM (active). In addition, the Potency in experiment [9] and in [10] was 0.465 µM (active) in each case. For the same molecule, the Potency entry in experiment [4] is “inactive”.

Turning to `COc1ccc(-c2cc3c(C)nc(N)nc3n(C3CCC(OCCO)CC3)c2=O)cn1` (stereo not drawn), the Potency in [1] is 0.0187 µM (active); in experiment [4], 4.18 µM (active); in experiment [3], 0.118 µM (active); in [8], 1.17 µM (active). Besides, the Potency entry in experiment [7], in experiment [6], in experiment [9] and in [10] was “inactive” throughout.

Consider `C1=CCOCc2cc(ccc2OCCN2CCCC2)Nc2nccc(n2)-c2cccc(c2)OCC1`, for which the figures for the Potency in experiment [1], in experiment [4] and in experiment [3] were 11.8 µM (active), 14.8 µM (active) and 5.9 µM (active), respectively.

Turning to `Cc1nc2cnc3ccc(C#Cc4cccnc4)cc3c2n1-c1ccc(C(C)(C)C#N)cc1`, the Potency in experiment [1] was 0.0743 µM (active); in experiment [4] it was 0.469 µM (active); in [3], 0.0833 µM (active); in [7] it was 12 µM (active); in experiment [8], 2.69 µM (active); in experiment [5], 1.7 µM (active). In addition, the figures for the Potency in experiment [9] and in experiment [10] were 3.02 µM (active) and 13.5 µM (active), respectively.

With `CS(=O)(=O)N1CCN(Cc2cc3nc(-c4cccc5[nH]ncc45)nc(N4CCOCC4)c3s2)CC1`, the Potency in experiment [1] is 0.0935 µM (active); in experiment [7], 8.51 µM (active); in [8] it was 3.39 µM (active); in experiment [5], 1.7 µM (active); in [9] it was 1.91 µM (active). Further, in [2], the Potency result is “inactive”.

As to `CCn1nnc2c(N3CCOCC3)nc(-c3ccc(NC(=O)Nc4ccc(C(=O)N5CCN(C)CC5)cc4)cc3)nc21`, the Potency in [1] is 0.0469 µM (active); in [4], 7.43 µM (active); in experiment [3], 0.0935 µM (active); in [7], 1.85 µM (active); in experiment [8], 0.585 µM (active); in [5] it was 0.657 µM (active). Moreover, the Potency in [9] is 0.522 µM (active).

Regarding `CN(c1ncccc1CNc1nc(Nc2ccc3c(c2)CC(=O)N3)ncc1C(F)(F)F)S(C)(=O)=O`, the Potency was 9.35 µM (active) in experiment [1]; 20.9 µM (active) in [2]; 9.35 µM (active) in experiment [3]; 3.69 µM (active) in [8]; 13.1 µM (active) in experiment [6]; 4.65 µM (active) in [9]. The Potency in experiment [10] was 6.57 µM (active).

As for `c1cc(-c2cnn3cc(-c4ccc(OCCN5CCCCC5)cc4)cnc23)ccn1`, the Potency in [1] was 18.7 µM (active); in experiment [4] it was 18.7 µM (active); in [3], 9.35 µM (active).

Turning to `CN[C@H]1CCc2cc(OC)c(OC)c(OC)c2-c2ccc(OC)c(=O)cc21`, the Potency result in experiment [1] and in [4] was “inactive” in each case. For the same molecule, the Potency in experiment [8] was 0.104 µM (active); in experiment [6], 0.147 µM (active); in experiment [10], 0.0465 µM (active).

`CN(C)CC=CC(=O)Nc1cc2c(Nc3ccc(F)c(Cl)c3)ncnc2cc1O[C@H]1CCOC1`: the Potency in experiment [1] was 14.8 µM (active); in experiment [4], 14.8 µM (active); in experiment [3], 7.43 µM (active).

On to `O=C(CCCCCCC(=O)Nc1ccc([C@H]2O[C@@H](CSc3nc(-c4ccccc4)c(-c4ccccc4)o3)C[C@@H](c3ccc(CO)cc3)O2)cc1)NO`, for which the Potency in experiment [1] was 14.8 µM (active); in [4], 14.8 µM (active); in [3], 9.35 µM (active).

For the molecule `Cc1nc(Nc2n[nH]c3c2CN(C(=O)N[C@H](CN(C)C)c2ccccc2)C3(C)C)c2sccc2n1`, the Potency in [1] is 9.35 µM (active); in experiment [2] it was 14.8 µM (active); in experiment [3], 6.62 µM (active); in experiment [8], 13.1 µM (active); in experiment [6], 13.1 µM (active). In [10], the Potency result was “inactive”.

Regarding `C[C@H]1C[C@@H]2[C@@H]([C@@H](O)C[C@@]3(C)[C@H]2CC[C@]3(O)C(=O)CO)[C@@]2(C)C=CC(=O)C=C12`, the Potency result in [1], in experiment [4] and in experiment [3] was “inactive” in each case.

For the molecule `CCCCOc1c(C(=O)c2c(F)cc(C)cc2F)cnc2n[nH]cc12`, the results for the Potency in [1] and in [3] were 11.8 µM (active) and 18.7 µM (active), respectively. In addition, in experiment [4], the Potency entry is “inactive”.

For the molecule `Cc1cc(Nc2cc(CN3CCOCC3)c3nc(C)c(Cc4ccc(Cl)cc4F)n3n2)n[nH]1`, the Potency in experiment [1], in experiment [4] and in [3] was 14.8 µM (active) each time.

Turning to `CNC(=O)c1ccccc1Nc1nc(Nc2ccc(N3CCOCC3)cc2OC)ncc1Cl`, the Potency was 0.935 µM (active) in experiment [1]; 1.32 µM (active) in experiment [4]; 0.935 µM (active) in experiment [3]; 0.369 µM (active) in [7]; 1.04 µM (active) in experiment [8]; 0.737 µM (active) in experiment [5]. In addition, the Potency in experiment [9] was 0.414 µM (active).

As to `CNc1nccc(-c2cccnc2Oc2cc(C(=O)Nc3cccc(C(F)(F)F)c3)ccc2C)n1`, in experiment [1], the Potency was 4.69 µM (active). Moreover, the Potency result in experiment [4] is “inactive”.

Consider `CC(C)(O)c1cc2nc(-c3cnc(N)nc3)nc(N3CCOCC3)c2s1`, for which the Potency in experiment [1] is 0.0469 µM (active); in experiment [4], 5.26 µM (active); in [3], 0.372 µM (active); in [7] it was 1.47 µM (active); in experiment [8] it was 1.85 µM (active); in [5], 1.17 µM (active). The Potency in experiment [9] is 0.737 µM (active).

As for `Cc1cc(Nc2ncnc3ccc(-c4ccc(CNCCS(C)(=O)=O)o4)cc23)ccc1Oc1ccn2ncnc2c1`, the Potency was 18.7 µM (active) in experiment [1], 11.8 µM (active) in experiment [3], 20.8 µM (active) in [5] and 20.8 µM (active) in experiment [9]. The Potency result in [2] and in experiment [6] was “inactive” in each case.

The values above are taken from PubChem BioAssay (NCATS).
